Compound activity: PubChem BioAssay, several laboratories
PostGolgi ctrl = inhibits growth of the yeast control strain. efflux-deficient yeast background strain, growth absorbance A615, 16 h. inhibition, % at 10 µM. hit rate 5% among 98,000
sEH act = soluble epoxide hydrolase (human) activation | P34913 | activation, % at 2 µM | purified human sEH enzymatic activity, activator screen | hit rate 0.04% among 91,000; in the data active means activation above about 37%
Cav32 inh = human Cav3.2 channel inhibition, primary screen. B-score at 10 µM. O95180. Cav3.2-expressing cells, Fluo-4 calcium fluorescence FDSS; hits give low values. AID 449739. hit rate 4% among 100,000;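 active means single-dose well whose peak fluorescence ratio is a statistical outlier from its plate by either plate-standardised score or position-corrected B-score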
Target sequence (O95180 whole entry, looked up): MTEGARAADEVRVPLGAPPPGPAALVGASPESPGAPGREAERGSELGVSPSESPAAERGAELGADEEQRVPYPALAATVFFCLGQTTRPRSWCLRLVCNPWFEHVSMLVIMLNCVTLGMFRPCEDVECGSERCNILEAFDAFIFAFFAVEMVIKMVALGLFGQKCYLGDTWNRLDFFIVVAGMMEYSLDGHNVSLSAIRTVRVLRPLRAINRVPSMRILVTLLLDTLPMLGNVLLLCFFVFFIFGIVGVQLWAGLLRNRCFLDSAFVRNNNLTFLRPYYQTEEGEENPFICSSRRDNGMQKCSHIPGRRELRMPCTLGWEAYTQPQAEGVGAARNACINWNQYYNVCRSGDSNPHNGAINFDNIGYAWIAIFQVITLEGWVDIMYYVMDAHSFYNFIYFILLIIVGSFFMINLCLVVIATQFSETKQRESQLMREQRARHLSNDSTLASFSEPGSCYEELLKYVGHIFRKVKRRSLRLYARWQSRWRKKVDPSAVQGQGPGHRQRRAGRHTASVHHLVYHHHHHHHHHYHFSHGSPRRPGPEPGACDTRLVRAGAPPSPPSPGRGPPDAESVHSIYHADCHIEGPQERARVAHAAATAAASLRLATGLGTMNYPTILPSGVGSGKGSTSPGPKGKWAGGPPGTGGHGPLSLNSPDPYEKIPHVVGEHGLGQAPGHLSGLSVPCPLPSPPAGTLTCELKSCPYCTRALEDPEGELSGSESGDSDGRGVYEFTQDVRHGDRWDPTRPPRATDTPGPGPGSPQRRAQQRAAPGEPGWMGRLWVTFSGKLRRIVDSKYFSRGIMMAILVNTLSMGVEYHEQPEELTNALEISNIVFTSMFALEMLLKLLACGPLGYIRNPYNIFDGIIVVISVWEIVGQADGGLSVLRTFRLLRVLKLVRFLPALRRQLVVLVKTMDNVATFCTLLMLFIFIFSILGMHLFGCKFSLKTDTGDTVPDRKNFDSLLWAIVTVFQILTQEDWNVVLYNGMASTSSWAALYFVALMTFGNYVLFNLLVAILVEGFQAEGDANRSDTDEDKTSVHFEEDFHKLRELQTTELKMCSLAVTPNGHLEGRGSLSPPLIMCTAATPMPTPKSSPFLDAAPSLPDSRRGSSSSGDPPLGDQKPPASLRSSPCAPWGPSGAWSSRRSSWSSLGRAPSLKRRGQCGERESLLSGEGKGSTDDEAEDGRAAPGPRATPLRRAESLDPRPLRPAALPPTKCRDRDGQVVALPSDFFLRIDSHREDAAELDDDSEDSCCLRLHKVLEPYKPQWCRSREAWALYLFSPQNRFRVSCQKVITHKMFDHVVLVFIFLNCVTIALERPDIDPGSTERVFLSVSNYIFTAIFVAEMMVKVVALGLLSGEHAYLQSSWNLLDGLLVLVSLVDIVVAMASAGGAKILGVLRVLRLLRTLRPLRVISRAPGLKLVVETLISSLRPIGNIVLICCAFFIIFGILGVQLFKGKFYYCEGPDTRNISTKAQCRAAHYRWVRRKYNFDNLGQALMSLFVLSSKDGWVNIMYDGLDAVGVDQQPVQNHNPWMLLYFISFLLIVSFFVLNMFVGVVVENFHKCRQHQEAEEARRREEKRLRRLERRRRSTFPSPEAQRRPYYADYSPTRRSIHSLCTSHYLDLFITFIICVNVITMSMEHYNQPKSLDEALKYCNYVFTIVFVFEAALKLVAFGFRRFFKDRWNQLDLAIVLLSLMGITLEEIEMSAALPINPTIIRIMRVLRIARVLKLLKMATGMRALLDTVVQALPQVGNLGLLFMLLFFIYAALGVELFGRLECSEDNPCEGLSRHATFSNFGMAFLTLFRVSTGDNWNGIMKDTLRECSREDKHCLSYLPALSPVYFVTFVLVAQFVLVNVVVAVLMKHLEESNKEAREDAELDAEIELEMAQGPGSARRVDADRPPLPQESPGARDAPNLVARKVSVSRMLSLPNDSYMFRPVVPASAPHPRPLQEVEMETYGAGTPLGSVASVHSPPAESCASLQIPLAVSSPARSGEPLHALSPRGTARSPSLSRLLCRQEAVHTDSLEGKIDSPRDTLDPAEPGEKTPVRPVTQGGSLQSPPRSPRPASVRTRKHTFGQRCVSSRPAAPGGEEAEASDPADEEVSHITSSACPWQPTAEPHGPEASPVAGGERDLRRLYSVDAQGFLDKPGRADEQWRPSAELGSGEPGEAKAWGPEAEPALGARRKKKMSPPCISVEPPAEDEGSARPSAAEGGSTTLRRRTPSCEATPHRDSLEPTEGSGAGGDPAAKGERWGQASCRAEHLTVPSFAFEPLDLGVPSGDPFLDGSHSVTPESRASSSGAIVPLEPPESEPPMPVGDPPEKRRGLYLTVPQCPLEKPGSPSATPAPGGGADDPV
PostGolgi yeast = growth inhibition of a yeast mutant, post-Golgi transport screen. hit rate 0.9% among 98,000. inhibition, % at 10 µM. post-Golgi transport phenotypic cell assay. AID 739;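 further: yeast cells grown in 1536-well plates; yeast grown about 18 h at 30C before absorbance read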
sEH inhibitor = inhibitors of human soluble epoxide hydrolase. recombinant human sEH enzymatic activity assay. inhibition, % at 2 µM. hit rate 0.34% among 91,000. P34913. AID 707; in the data active means inhibition above about 80%
* = called active by the depositor; . = no result shown. This is a sample that favours compounds with a hit; in the whole collection about 7.8% have one here. Unless noted, no stated cut-off is given here; in the data, active means inhibition above about 30%; inactive means the rest.

SMILES	PostGolgi ctrl	sEH act	Cav32 inh	PostGolgi yeast	sEH inhibitor
COC(=O)C1=C(C)N(c2ccc(C)cc2)/C(=C/c2cccs2)C1=O	33*	-4	-0.55	22	7
O=C(Nc1ccc(O)c2c(=O)cc(-c3ccccc3Cl)oc12)c1cccs1	.	.	1.5	.	.
Cc1ccc2c(C)nc(NC3=NCN(C(C)C)CN3)nc2c1	.	-11	.	.	11
CCCCOC(=O)/C(=C\c1ccc([N+](=O)[O-])o1)NC(=O)c1ccccc1	.	-2	0.68	.	6
CCOc1cc(C)c(C(C)C)cc1S(=O)(=O)NCc1ccccn1	19	-12	1.5	1	7
CCCNC(=O)Cn1c(=O)oc2ccccc21	14	12	1.1	39*	-15
CCOC(=O)CCNC(C(=O)OCC)c1ccccc1 (centres undefined)	-4	0	1.3	-2	-4
CC1CCCC(C)N1C(=O)CSc1nc(N)c(-c2ccccc2)c(=O)[nH]1 (centres undefined)	5	1	-0.55	-6	-7
CC(=O)c1cc(OC(=O)c2ccncc2)ccc1OC(=O)c1ccncc1	5	4	-0.024	5	-5
Cc1ccc(SCC(=O)N2c3ccccc3Sc3ccccc32)cc1	17	16	-5.8*	-7	-13
CCOC(=O)C1=C(C)C(c2ccccc2OC)NC(=S)N1 (centres undefined)	2	2	0.26	-3	-2
COc1ccc(OCCSc2ncccn2)cc1	33*	19	-1.2	-4	-13
COc1ccc(/C=C/C(=O)c2ccccc2)cc1COc1ccccc1F	5	2	-4.2*	-9	0
O=C(NCc1cccc(Br)c1)C1CC(c2ccccc2C(F)(F)F)=NO1 (centres undefined)	.	.	-0.9	.	.
N#CCCN1CCN(C(=S)c2ccc(-c3ccc(Cl)c(Cl)c3)o2)CC1	33*	-11	-1.1	8	9
CCOc1ccc(/C(O)=C2/C(=O)C(=O)N(c3nc(C)c(C)s3)C2c2ccco2)cc1 (centres undefined)	30	.	-5.7*	1	.
Cc1cc2nc(CCN(C(=S)NCC(C)C)C3CCCC3)[nH]c2cc1C	11	8	-4.3*	-6	-7
c1ccc(-c2nc3nc4ccccc4nc3n2Cc2ccco2)cc1	32*	8	-2.3	-10	-9
CCOc1ccccc1Cn1c(=O)oc2ccc(C)cc21	.	1	-4.7*	.	-1
COc1ccc(N=CC2=C(Nc3ccc(OC)cc3)c3c(C)nn(-c4ccccn4)c3CC2)cc1	.	12	-4.2*	.	-9
COc1ccccc1CNCC(O)(c1ccc(Cl)cc1)c1ccc(Cl)cc1	30	4	-4.5*	3	-3
CC(C)Cn1c(=O)c(C(=O)Nc2cnccn2)c(O)c2ccccc21	39*	.	.	6	.
N#Cc1c(C(F)(F)F)cc(-c2ccc(Cl)c(Cl)c2)nc1SCCN1CCOCC1	12	-1	-1.6	1	-1
Cc1nc2cc(C(F)(F)F)ccc2n1C1CCN(CC(=O)NC(C)(C)C)CC1	4	2	1.4	14	-4
OC(COCc1ccccc1)Cn1cnc2ccccc21 (centres undefined)	7	5	0.36	0	-4
SMILES	PostGolgi ctrl	sEH act	Cav32 inh	PostGolgi yeast	sEH inhibitor
CC(C)C[C@H](N)c1nnc(S(=O)(=O)Cc2ccc(F)cc2)o1	10	.	2.2	-6	.
COC(=O)c1cc(-c2ccccc2)n(CCN)c1C	.	.	-0.31	.	.
Fc1ccc(C(c2nnnn2Cc2cccs2)N2CCN(c3ccccc3)CC2)cc1 (centres undefined)	.	1	-5.8*	.	-1
CCOC(=O)c1c(C)sc2c1N(C(=O)CCl)c1cc(Cl)ccc1S2	78*	1	-2.9	9	2
Cn1c(Cl)cnc1C(O)c1ccccc1 (centres undefined)	-2	-10	0.6	2	10
c1csc(CCNc2ncnc3sc4c(c23)CCC4)c1	82*	-10	.	-1	14
O=C(NCC1CCCO1)C(c1cccs1)N(Cc1cccs1)C(=O)Cn1nnc(-c2cccs2)n1 (centres undefined)	.	-2	-7.1*	.	3
O=C1CN(C(=O)CSc2nnc(-c3ccccc3)n2Cc2ccc3c(c2)OCO3)c2ccccc2N1	-2	2	-0.52	38*	-2
O=C(Cc1cc(=O)[nH]c(=O)[nH]1)NCCN1CCOCC1	1	-2	-0.29	0	1
CCC(C)[C@H](N)c1cn([C@@H](Cc2cc3ccccc3[nH]2)C(=O)N2CCNCC2)nn1 (some centres undefined)	.	.	0.52	.	.
CCCCNC(=O)c1sc(=S)n2c1[nH]c(=O)c1ccccc12	44*	1	-3.1	6	-4
O=C(NCCc1ccc(Cl)cc1)C1CCN(S(=O)(=O)c2cccs2)CC1	4	-27	-6.7*	-12	28
O=S(=O)(c1ccc(F)cc1)N1CCN(c2nc(-c3ccc(F)cc3)cs2)CC1	37*	13	0.15	-2	-14
CC1=CC(C)(C)N(S(=O)(=O)c2ccc(F)cc2)c2ccc(C)cc21	29	3	-2.8	-8	-4
COc1ccc(OC)c(NC(=O)CSc2nc3ccccc3c(=O)n2CCNC(C)=O)c1	-7	28	3.6*	4	-28
O=C(CN1C(=O)C2CC=CCC2C1=O)Nc1nnc(SCc2ccc(Cl)cc2)s1 (centres undefined)	15	10	-4.5*	-5	-10
COc1cc(NC(=O)c2ccc(Cl)cc2)c(OC)cc1Cl	0	-7	0.12	24	10
COc1[nH]c2ccc(F)cc2c1C(=O)OCC1CCN(CCNS(C)(=O)=O)CC1	.	.	-0.22	.	.
Cc1ccc(NC(=O)C2(c3ccccc3)CC2(Cl)Cl)cc1C (centres undefined)	20	2	.	2	-5
CCOC(=O)CN1C(=O)C(Sc2n[nH]c(-c3ccccc3)n2)CCc2ccccc21 (centres undefined)	0	0	-2.3	5	1
CCC1CCCCN1C(=O)CSc1nnc(CNC(=O)COc2ccc(Cl)cc2)o1 (centres undefined)	4	6	-0.93	-3	-4
Cc1ccc(C(=O)c2coc3c2C(=O)C(=O)c2ccccc2-3)cc1	70*	-21	-2.9	81*	21
O=C(Cn1ncc2c1-c1ccccc1OC2)Nc1nc2ccccc2s1	47*	-5	-9.4*	-10	7
COc1ccc(-c2nc3ccccn3c2NCc2ccc3c(c2)OCO3)cc1	.	13	-4*	.	-10
COc1ccc(C(=O)N2CCCc3ccccc32)cc1	-3	10	-0.021	-8	-10
O=C(CN1CCOCCOCCOCC1)Nc1ccccc1	1	1	0.12	-4	1
COc1ccccc1OCC(=O)Sc1ccc(C)cc1	8	-7	0.26	-14	6
N#Cc1cc2c(nc1SCc1cccnc1)CCCCC2	63*	8	-3.5	44*	-5
CC[C@H](C)[C@@H](NC(=O)O[C@@H]1C(=O)c2cc(Br)ccc2O[C@H]1c1cccc(OC)c1)C(=O)OC	.	.	-0.33	.	.
